CHO-K1 Ca antag = nonselective inhibitor or artifact in parental CHO-K1 cells | ATP-induced calcium, Fluo-8 fluorescence | hit rate 0.6% among 360,000 | inhibition, % at 3 µM;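 active = inhibition above a per-plate cutoff, the plate's mean sample inhibition plus 3 SD, cut at about 24% in these data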;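 note: 0% = DMSO plus EC80 ATP and 100% = DMSO alone without ATP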
CHRM4 antagonist = blocks acetylcholine activation of human M4 receptor | P08173 | CHO-hM4 cells, ACh EC80, Fluo-8 calcium fluorescence | inhibition, % at 3 µM | hit rate 0.73% among 360,000;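 active = inhibition above its plate's cutoff, the mean inhibition of sample wells plus 3 SD, cut at about 27% in these data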;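 note: 0% = acetylcholine EC80 with DMSO and 100% = DMSO without agonist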
Target sequence (P08173 whole entry, looked up): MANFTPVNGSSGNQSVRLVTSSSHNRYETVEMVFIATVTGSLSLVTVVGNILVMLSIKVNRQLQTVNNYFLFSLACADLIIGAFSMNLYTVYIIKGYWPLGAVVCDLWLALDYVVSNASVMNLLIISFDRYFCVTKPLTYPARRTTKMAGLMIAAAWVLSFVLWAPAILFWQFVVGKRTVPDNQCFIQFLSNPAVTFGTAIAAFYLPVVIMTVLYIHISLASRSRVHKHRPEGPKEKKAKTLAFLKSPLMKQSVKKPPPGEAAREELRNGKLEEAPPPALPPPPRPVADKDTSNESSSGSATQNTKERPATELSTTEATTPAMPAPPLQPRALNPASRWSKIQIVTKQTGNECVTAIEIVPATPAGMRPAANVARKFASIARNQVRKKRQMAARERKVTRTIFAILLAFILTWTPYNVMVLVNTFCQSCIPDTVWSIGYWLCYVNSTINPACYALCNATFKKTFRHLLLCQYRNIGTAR
CHO-K1 Ca PAM = counter-screen for M1 PAMs: effect in parental CHO-K1 cells; ATP EC20, Fluo-8 calcium fluorescence; 0% at ATP EC20, 100% at ATP max; activation, % at 3 µM; hit rate 0.02% among 360,000; AID 602247;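 active = activation above the run cutoff, the mean activation of all test compounds plus 3 SD, cut at about 40% in these data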;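 note: peak over basal fluorescence ratio in a 140 s read after ATP addition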
CHRM4 agonist = CHRM4 agonism in calcium assay; activation, % at 3 µM; CHO-K1 hM4/Gqi5, Fluo-8 calcium fluorescence; vehicle 0%, full acetylcholine response 100%; AID 624127; P08173; hit rate 0.14% among 360,000;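 active = activation above the run mean over all test wells plus 3 SD, cut at about 32% in these data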;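 note: peak over basal fluorescence ratio per well then scaled between controls; 0% = DMSO wells and 100% = acetylcholine at EC100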
CHO-K1 Ca ag = nonselective activator or artifact in parental CHO-K1 cells; Fluo-8 calcium fluorescence; scaled to maximal ATP response, vehicle zero; hit rate 0.48% among 360,000; activation, % at 3 µM; in the data active = activation above about 15%;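 note: untransfected CHO-K1 host cells lacking M1 receptor as counterscreen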
CHRM4 PAM = CHRM4 positive allosteric modulation; AID 624126; activation, % at 3 µM; CHO-K1 hM4/Gqi5, Fluo-8 calcium fluorescence, ACh EC20; 0% = ACh EC20, 100% = maximal ACh; hit rate 0.4% among 360,000; P08173;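 active = activation above its plate's cutoff, the mean activation of sample wells plus 3 SD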
Active calls of the source: *; ! = not active in a repeat. Hits are enriched below; roughly 2% of the tested compounds scored in any of these assays.

SMILES	CHO-K1 Ca antag	CHRM4 antagonist	CHO-K1 Ca PAM	CHRM4 agonist	CHO-K1 Ca ag	CHRM4 PAM
CC(=O)Nc1cccc(/C(C)=N/Nc2ccc(S(=O)(=O)Nc3ccccc3C(=O)O)cc2[N+](=O)[O-])c1	-9	-13	-7	-2	0	20*
Cc1ccc(S(=O)(=O)N(C)Cc2nc(-c3ccccn3)no2)cc1	-1	-3	1	1	0	-4
Cc1noc(C)c1C(=O)OCC(=O)Nc1ccccc1C(=O)NC(C)c1ccccc1 (stereo not drawn)	-17	-5	49*	6	3	4
S=C1N(c2ccccc2)C(c2ccc(Br)cc2)N2CCCN12 (stereo not drawn)	-5	79*	14	-1	1	-55
O=C(NC1CCCCCCC1)c1cc(COc2ccc3ncccc3c2)on1	29*	34*	2	13	11	-26
O=C(CNc1ccc(C(F)(F)F)cc1)Nc1cccc(S(=O)(=O)N2CCCC2)c1	-14	-5	2	8	4	-2
CCc1nc(C)ccc1OCC(=O)O	-5	-5	19	1	1	7
COc1ccc(Cl)cc1C(=O)NCC(c1ccco1)N(C)C (stereo not drawn)	-25	-12	13	0	3	-1
O=C(N/N=C/c1ccc(F)cc1)c1sccc1OCc1ccc(F)cc1	-19	10	45*	-1	3	5
CCN(CC)c1ccc2cc(C(=O)c3cccs3)c(=O)oc2c1	40*	33*	-1	65*	74*	-19
CN(C)CCOc1ccc2c(c1)Sc1ccccc1CC2=O	9	9	-1	1	4	-10
C=CCN(C(=O)CNC(=O)c1ccco1)C(C(=O)NC1CCCCC1)c1ccc(OC)cc1 (stereo not drawn)	-6	9	9	3	0	0
CCCCNc1c(-c2ccc(SC(C)CC)cc2)nc2ccccn12 (stereo not drawn)	13	45*	-18	11	1	-12
Brc1ccc2ncnc(Nc3cccc4ccccc34)c2c1	-12	2	12	10	19*	-1
COc1cccc(CNc2nc(NCc3ccccc3)nc3ccsc23)c1	21	44*	-16	58*	29*	-16
O=C(COC(=O)c1ccco1)Nc1nc2ccc([N+](=O)[O-])cc2s1	-23	5	13	8	9	4
COc1ccc(C(=O)N/C(=C\c2cn(S(=O)(=O)N(C)C)c3ccccc23)C(=O)NCCN2CCOCC2)cc1OC	-6	-5	4	1	0	0
CCN(CC(=O)Nc1c(F)cccc1F)C(=O)c1ccc2c(c1)OCCO2	13	-21	-9	2	0	37*
CC(=O)c1ccc(NC(=O)CCc2ccc(C)o2)cc1	0	-2	-18	1	0	-8
CC(=O)c1cccc(N/C=C\c2nnnn2-c2ccc(F)cc2)c1	6	3	17	1	15*	-3
CCN(CC)CCNCc1cc(Cl)ccc1OCc1ccccc1F	-6	5	14	3	2	-15
Oc1ccccc1-c1nnc(COc2ccccc2)o1	7	-2	7	0	0	1
COc1ccc(-c2nnn(Cc3ccccc3)n2)cc1OC	-22	3	22	-1	1	-3
Cc1n[nH]c(C)c1CCCOc1ccccc1	-4	6	15	2	1	7
COc1ccc(-n2nnnc2/C=C\Nc2ccccc2C(=O)c2ccccc2)cc1	-8	2	10	-1	0	-6
SMILES	CHO-K1 Ca antag	CHRM4 antagonist	CHO-K1 Ca PAM	CHRM4 agonist	CHO-K1 Ca ag	CHRM4 PAM
c1ccc(CNc2nc(NCc3cccs3)nc3ccsc23)cc1	14	16	11	40*	16*	-14
COc1ccccc1NC(=O)Cn1nnc(-c2ccccc2NS(=O)(=O)c2ccccc2)n1	28*	7	-6	15	9	-30
Cc1ccccc1CNC(=O)C(=O)NCC1CCCN1S(=O)(=O)c1ccccc1 (stereo not drawn)	-5	3	11	2	1	-5
O=C(N/N=C/c1ccc(N2CCOCC2)c([N+](=O)[O-])c1)c1ccc(F)cc1	-8	-7	10	6	3	-4
CCN1CCN(c2ncnc3c2nnn3Cc2ccccc2)CC1	1	-6	-3	2	1	2
CC(C)Cn1c(=O)c(C(=O)Nc2ccncc2)c(O)c2ccccc21	-8	98*	19	1	0	-47
Cc1ccc(NC(=O)COc2ccc(N(C)C(=O)C(C)(C)C)cc2)cc1S(=O)(=O)N1CCCCC1	29*	24	-22	25	16*	-13
C/C=C(\C)C(=O)NCCN1C2=NC[C@@H](C)N2C[C@H]1Cc1ccc(O)cc1	0	0	13	0	0	30*
Cc1ccc(C2(C)NC(=O)N(Cc3c(C)noc3C)C2=O)cc1 (stereo not drawn)	-5	-3	8	1	2	0
CNC(C)C(=O)NC(C(=O)NC(C)C(=O)Nc1cccc2ccccc12)C(C)C (stereo not drawn)	-7	-15	14	0	0	18*
O=C1c2cccc3c(N4CCCCC4)ccc(c23)C(=O)N1c1cccc(O)c1	23	36*	-1	41*	30*	-24
COc1cc(OC)c(C2=NOC(C(=O)Nc3ccc4c(c3)OCO4)C2)cc1Cl (stereo not drawn)	0	8	2	3	18*	0
CC(C)Cn1c(N)c(C(=O)COC(=O)COc2cccc(C(F)(F)F)c2)c(=O)n(C)c1=O	17	20	-12	19	15*	-12
COc1cccc(/C=N/Nc2nc(Nc3ccccc3)nc(-n3nc(C)cc3C)n2)c1O	-3	18	0	43*	8	-19
Cc1cc(Oc2ccc(N)cn2)cc(C)c1Cl	7	9	-21	0	0	2
O=S(=O)(c1cc(F)ccc1F)N1CCN(c2ncnc3ccccc23)CC1	5	19	-3	19	18*	-10
O=C1C2C3C=CC(C3)C2C(=O)N1CC1CCCO1 (stereo not drawn)	1	1	12	1	0	6
CCCC(CCC(=O)Nc1cc([N+](=O)[O-])ccc1O)C(=O)O (stereo not drawn)	14	-4	-2	1	0	4
c1ccc(-c2nnsc2-c2ccccc2)cc1	-14	-1	2	-1	1	-3
Cc1noc(C)c1S(=O)(=O)Nc1ccc2c(c1)CC(=O)N([C@H](C)CO)C[C@H](C)[C@H](CN(C)S(=O)(=O)c1ccc(F)cc1)O2	-11	59*	12	1	0	-14
COc1ccccc1C(=O)Nc1ccc(C(=O)/C=C/c2cccs2)cc1	2	10	-1	5	1	-2
c1ccc(-n2cc(CN3CCC(N4CCOCC4)CC3)c(-c3ccc4c(c3)OCO4)n2)cc1	1	-8	16	3	0	9
Cc1ccc(CSCC(=O)N2CCCC2)cc1	-7	-9	20	1	0	-4
